Inconclusive results are not listed. Entries that show only a call come without a potency. Values without a mark were called inactive. The source made the active and inactive calls. Calls come from the whole dose curve; as a rule, active = well fitted curve in the direction sought with a large enough effect; inconclusive = small, poorly fitted or top-dose-only effect, or another doubt; inactive = no such curve, though single readings can be large; an effect the other way counts as inactive or inconclusive.
Assays:
[1] = test system: MKL-1; experiment: qHTS assay to identify novel small-molecules to repurpose for Merkel cell carcinoma treatment (AID 1296009); conditions: MCC and control cell lines, CellTiter-Glo viability, 72 h; series mostly up to 46 µM; note: nearly all actives have a fitted effect of over 60% in size
Outline: (§1)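 After compound transfer in DMSO, plates were kept 72 hr at 37 degree celsius. Luminescent ATP signal from CellTiter-Glo served as viability measure, normalized against DMSO and no-cell controls.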

[2] = test system: MKL-2; experiment: as above; conditions: MCC and control cell lines, CellTiter-Glo viability, 72 h; series mostly up to 46 µM
Outline: as §1

[3] = test system: UISO; experiment: as above; conditions: MCC and control cell lines, CellTiter-Glo viability, 72 h; series mostly up to 46 µM
Outline: as §1

[4] = test system: C33A; experiment: Primary qHTS to identify gynecologic anti-cancer compounds using libraries of approved drugs and bioactive compounds (AID 1345084); conditions: Gynecologic cancer cell panel viability, ATPlite luminescence, 48 h; series mostly up to 57.5 µM; note: nearly all actives have a fitted effect of over 55% in size
Outline: (§2)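 Five-point cytotoxicity, 48 h drug exposure at 37 C, 5% CO2, on cells seeded 16 h beforehand. ATP content read by ATPlite luminescence.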

[5] = test system: CAOV3; experiment: as above; conditions: Gynecologic cancer cell panel viability, ATPlite luminescence, 48 h; series mostly up to 57.5 µM
Outline: as §2

[6] = test system: CASKI; experiment: as above; conditions: Gynecologic cancer cell panel viability, ATPlite luminescence, 48 h; series mostly up to 57.5 µM
Outline: as §2

[7] = test system: Es-2; experiment: as above; conditions: Gynecologic cancer cell panel viability, ATPlite luminescence, 48 h; series mostly up to 57.5 µM
Outline: as §2

[8] = test system: HeLa; experiment: as above; conditions: Gynecologic cancer cell panel viability, ATPlite luminescence, 48 h; series mostly up to 57.5 µM
Outline: as §2

[9] = test system: Hek293T; experiment: as above; conditions: Gynecologic cancer cell panel viability, ATPlite luminescence, 48 h, control line for the selectivity index; series mostly up to 57.5 µM
Outline: as §2

[10] = test system: JEG-3; experiment: as above; conditions: Gynecologic cancer cell panel viability, ATPlite luminescence, 48 h; series mostly up to 57.5 µM
Outline: as §2

[11] = test system: OV90; experiment: as above; conditions: Gynecologic cancer cell panel viability, ATPlite luminescence, 48 h; series mostly up to 57.5 µM
Outline: as §2

[12] = test system: PA-1; experiment: as above; conditions: Gynecologic cancer cell panel viability, ATPlite luminescence, 48 h; series mostly up to 57.5 µM
Outline: as §2

[13] = test system: SKOV3; experiment: as above; conditions: Gynecologic cancer cell panel viability, ATPlite luminescence, 48 h; series mostly up to 57.5 µM
Outline: as §2

[14] = test system: MCC-26; experiment: qHTS assay to identify novel small-molecules to repurpose for Merkel cell carcinoma treatment (AID 1296009); conditions: MCC and control cell lines, CellTiter-Glo viability, 72 h; series mostly up to 46 µM; note: nearly all actives have a fitted effect of over 60% in size
Outline: as §1

[15] = test system: WaGa; experiment: as above; conditions: MCC and control cell lines, CellTiter-Glo viability, 72 h; series mostly up to 46 µM
Outline: as §1
Potency is the fitted concentration of half-maximal effect.

Compound | Potency [1] | Potency [2] | Potency [3] | Potency [4] | Potency [5] | Potency [6] | Potency [7] | Potency [8] | Potency [9] | Potency [10] | Potency [11] | Potency [12] | Potency [13] | Potency [14] | Potency [15]
Cc1ccc(O)c2ncccc12 | 15 µM (active) | 8.41 µM (active) | 11.9 µM (active) | inactive | inactive | inactive | inactive | inactive | inactive | inactive | inactive | inactive | inactive |  | 
CC(O)C(=O)O (stereo not drawn) |  |  |  | inactive | inactive | inactive | inactive | inactive | inactive | inactive | inactive | inactive | inactive |  | 
Oc1c(Cl)cc(Cl)cc1Sc1cc(Cl)cc(Cl)c1O |  |  |  | inactive | inactive | inactive | inactive | inactive | inactive | inactive | inactive | inactive | inactive |  | 
C[C@@H]1CN(CCCn2c3ccccc3c3ccccc32)C[C@H](C)N1 |  |  |  | 22.4 µM (active) |  |  |  |  |  |  | 25.1 µM (active) |  |  | inactive | 
CCCCCCCCCCCCCCCC[N+](C)(C)CCN(Cc1ccc(OC)cc1)c1ncccn1 | 5.96 µM (active) | 2.37 µM (active) | 10.6 µM (active) |  | 17.8 µM (active) |  |  |  |  |  |  | 15.8 µM (active) | 20 µM (active) |  | 16.8 µM (active)
Nc1ccc(C(=O)Nc2ccccc2N)cc1 | 18.8 µM (active) | 5.96 µM (active) |  | inactive | inactive | inactive |  |  | inactive | inactive |  | 11.2 µM (active) | inactive |  | 2.66 µM (active)
CCN(CC)CCOc1ccc(C(O)(Cc2ccc(Cl)cc2)c2ccc(C)cc2)cc1 (stereo not drawn) |  | 7.5 µM (active) |  |  |  |  |  | inactive |  | inactive | 17.8 µM (active) |  |  |  | 18.8 µM (active)
O=C(OCCOCCO)c1ccccc1Nc1cccc(C(F)(F)F)c1 |  |  |  | inactive | inactive | inactive | inactive | inactive | inactive | inactive | inactive | inactive | inactive |  | 
C#C[C@]1(OC(C)=O)CC[C@H]2[C@@H]3CCC4=C[C@@H](OC(C)=O)CC[C@@H]4[C@H]3CC[C@@]21C |  |  |  | inactive | inactive | inactive | inactive |  | inactive | inactive | inactive | inactive | inactive |  | 
CN1CCCC(CC2c3ccccc3Sc3ccccc32)C1 (stereo not drawn) |  | 23.7 µM (active) | 23.7 µM (active) |  |  | inactive | inactive | inactive | inactive | inactive |  | inactive |  | inactive | 
CCCSS/C(CCO)=C(\C)N(C=O)Cc1cnc(C)nc1N | 21.1 µM (active) | 6.68 µM (active) | 29.9 µM (active) | inactive | inactive | inactive |  | inactive | inactive | inactive | inactive | inactive | inactive |  | 
O=c1[nH]c(=O)n([C@H]2C[C@H](O)[C@@H](CO)O2)cc1C(F)(F)F |  |  |  |  | inactive |  |  | inactive | inactive | inactive | inactive | 8.91 µM (active) | inactive |  | 
CCCCCCCCCCCCCCCC[N+](C)(C)CC | 0.119 µM (active) | 0.0473 µM (active) | 0.668 µM (active) |  |  | 8.91 µM (active) | 28.2 µM (active) | 28.2 µM (active) |  |  | 22.4 µM (active) | 10 µM (active) | 2.51 µM (active) |  | 0.119 µM (active)
CC(=O)N(O)CCCCCNC(=O)CCC(=O)N(O)CCCCCNC(=O)CCC(=O)N(O)CCCCCN | 3.35 µM (active) |  |  |  |  | inactive |  | inactive |  |  | 6.31 µM (active) |  | inactive |  | 10.6 µM (active)
CC(=O)OCC(=O)[C@@]1(O)CC[C@H]2[C@@H]3CCC4=CC(=O)C=C[C@]4(C)[C@H]3[C@@H](O)C[C@@]21C |  |  |  | inactive | inactive | inactive | inactive | inactive | inactive | inactive | inactive | inactive | inactive |  | 
CC(CCc1ccccc1)NCC(O)c1ccc(O)c(C(N)=O)c1 (stereo not drawn) |  |  |  | inactive | inactive | inactive | inactive | inactive | inactive | inactive | inactive | inactive | inactive |  | 
CC(Cc1ccccc1)(NC(=O)CN)c1ccccc1 (stereo not drawn) |  |  |  | inactive | inactive | inactive | inactive | inactive | inactive | inactive | inactive | inactive | inactive |  | 
COc1cccc(OC)c1C(=O)N[C@@H]1C(=O)N2[C@@H]1SC(C)(C)[C@@H]2C(=O)O |  |  |  | inactive | inactive | inactive | inactive | inactive | inactive | inactive | inactive | inactive | inactive |  | 
O=C(CCCN1CCC(O)(c2ccc(Br)cc2)CC1)c1ccc(F)cc1 | inactive | inactive |  | inactive |  | inactive | inactive | inactive | inactive | inactive |  |  | inactive | inactive | 
O=c1c(-c2ccccc2)c1-c1ccccc1 | 26.6 µM (active) | 13.3 µM (active) | 26.6 µM (active) |  |  |  |  | inactive |  | inactive |  |  |  | inactive | 18.8 µM (active)
Cc1c(C(N)=O)cc([N+](=O)[O-])cc1[N+](=O)[O-] |  |  |  | inactive | inactive | inactive | inactive | inactive | inactive | inactive | inactive | inactive | inactive |  | 
C/C=C/c1ccc(OC)cc1 |  |  |  | inactive | inactive | inactive | inactive | inactive | inactive | inactive | inactive | inactive | inactive |  | 
CCCCc1nc(Cl)c(CO)n1Cc1ccc(-c2ccccc2-c2nn[nH]n2)cc1 |  |  |  | inactive | inactive | inactive | inactive | inactive | inactive | inactive | inactive | inactive | inactive |  | 
